Results from PubChem BioAssay AID1159580 (chemical genetic matrix, 2015).
Screen size: about 5,500 compounds; about 2,000 (36%) were called active. Inconclusive results (about 18%) are left out. Rule as the data show it: active = normalized growth mostly below about 0.91 (no sharp cut-off); inconclusive = no clear call, values can overlap the other calls; inactive = mostly above about 0.92. Some of the results follow.

Assay: chemical genetic growth profiling, strain panel (AID 1159580);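 also: tested at 20 µM; growth read once vehicle control cultures reached saturation at 30 °C; 1 = growth at the plate median or of vehicle wells; lower values mean less growth of the strain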
Settings: growth OD

Measured: normalized growth

CC(C)(C)NC[C@@H](O)COc1nsnc1N1CCOCC1
inactive: S. cerevisiae deletion strains, locus YJR075W, strain HOC1, hits give low values 0.995 | S. cerevisiae deletion strains, locus YKL009W, strain mrt4, hits give low values 1.03 | S. cerevisiae deletion strains, locus YKL068W, hits give low values 0.989 | S. cerevisiae deletion strains, locus YKL085W, strain MDH1 (second series), hits give low values 0.983 | S. cerevisiae deletion strains, locus YKL085W, strain MDH1, hits give low values 0.983 | S. cerevisiae deletion strains, locus YKL160W, strain elf1, hits give low values 1.01 | S. cerevisiae deletion strains, locus YKR001C, strain vps1, hits give low values 0.952 | S. cerevisiae deletion strains, locus YKR026C, strain gcn3, hits give low values 1.02 | S. cerevisiae deletion strains, locus YKR091W, strain srl3, hits give low values 1.01 | S. cerevisiae deletion strains, locus YLL001W, strain dnm1, hits give low values 1 | S. cerevisiae deletion strains, locus YLL026W, hits give low values 1.01 | S. cerevisiae deletion strains, locus YLL041C, strain sdh2, hits give low values 1.03 | S. cerevisiae deletion strains, locus YLR027C, strain aat2, hits give low values 1.01 | S. cerevisiae deletion strains, locus YLR039C, strain RIC1, hits give low values 1.01 | S. cerevisiae deletion strains, locus YLR058C, strain SHM2, hits give low values 1 | S. cerevisiae deletion strains, locus YLR102C, strain apc9, hits give low values 0.976 | S. cerevisiae deletion strains, locus YLR113W, strain HOG1, hits give low values 0.975 | S. cerevisiae deletion strains, locus YLR221C, strain rsa3, hits give low values 0.995 | S. cerevisiae deletion strains, locus YLR258W, strain gsy2, hits give low values 1.01 | S. cerevisiae deletion strains, locus YLR262C, strain YPT6 (second series), hits give low values 1.03 | S. cerevisiae deletion strains, locus YLR262C, strain YPT6, hits give low values 1.02 | S. cerevisiae deletion strains, locus YLR268W, strain sec22, hits give low values 0.961 | S. cerevisiae deletion strains, locus YLR320W, strain mms22, hits give low values 0.997 | S. cerevisiae deletion strains, locus YLR330W, strain CHS5, hits give low values 0.989 | S. cerevisiae deletion strains, locus YLR342W, strain FKS1 (second series), hits give low values 0.992 | S. cerevisiae deletion strains, locus YLR342W, strain FKS1, hits give low values 1 | S. cerevisiae deletion strains, locus YLR357W, strain rsc2, hits give low values 0.998 | S. cerevisiae deletion strains, locus YLR370C, strain arc18, hits give low values 1.02 | S. cerevisiae deletion strains, locus YLR371W, strain rom2, hits give low values 0.977 | S. cerevisiae deletion strains, locus YLR384C, strain iki3, hits give low values 1.01 | S. cerevisiae deletion strains, locus YLR418C, strain cdc73, hits give low values 1.03 | S. cerevisiae deletion strains, locus YML016C, strain PPZ1, hits give low values 0.988 | S. cerevisiae deletion strains, locus YML032C, strain rad52, hits give low values 1.01 | S. cerevisiae deletion strains, locus YML120C, strain ndi1, hits give low values 1.02 | S. cerevisiae deletion strains, locus YML124C, strain tub3, hits give low values 0.988 | S. cerevisiae deletion strains, locus YMR058W, strain fet3, hits give low values 1 | S. cerevisiae deletion strains, locus YMR078C, strain ctf18, hits give low values 0.972 | S. cerevisiae deletion strains, locus YMR125W, strain sto1, hits give low values 1.02 | S. cerevisiae deletion strains, locus YMR129W, hits give low values 1.02 | S. cerevisiae deletion strains, locus YMR205C, strain PFK2, hits give low values 1.02 | S. cerevisiae deletion strains, locus YMR223W, strain ubp8, hits give low values 1.02 | S. cerevisiae deletion strains, locus YMR231W, strain pep5, hits give low values 1.01 | S. cerevisiae deletion strains, locus YMR263W, strain SAP30, hits give low values 0.997 | S. cerevisiae deletion strains, locus YMR307W, strain GAS1, hits give low values 0.921 | S. cerevisiae deletion strains, locus YNL067W, strain RPL9B, hits give low values 0.999 | S. cerevisiae deletion strains, locus YNL071W, strain lat1, hits give low values 1.01 | S. cerevisiae deletion strains, locus YNL153C, strain GIM3, hits give low values 0.988 | S. cerevisiae deletion strains, locus YNL183C, strain NPR1, hits give low values 0.934 | S. cerevisiae deletion strains, locus YNL209W, strain ssb2, hits give low values 1.02 | S. cerevisiae deletion strains, locus YNL233W, strain BNI4, hits give low values 0.973 | S. cerevisiae deletion strains, locus YNL248C, strain rpa49, hits give low values 1.02 | S. cerevisiae deletion strains, locus YNL250W, strain rad50, hits give low values 0.969 | S. cerevisiae deletion strains, locus YNL271C, strain bni1, hits give low values 0.985 | S. cerevisiae deletion strains, locus YNL298W, strain CLA4, hits give low values 0.993 | S. cerevisiae deletion strains, locus YNL307C, strain MCK1, hits give low values 0.974 | S. cerevisiae deletion strains, locus YNL322C, strain KRE1 (second series), hits give low values 1 | S. cerevisiae deletion strains, locus YNL322C, strain KRE1, hits give low values 0.993 | S. cerevisiae deletion strains, locus YNR049C, strain mso1, hits give low values 1.01 | S. cerevisiae deletion strains, locus YNR052C, strain pop2, hits give low values 0.994 | S. cerevisiae deletion strains, locus YOL006C, strain TOP1, hits give low values 0.993 | S. cerevisiae deletion strains, locus YOL012C, strain htz1 0.711 | S. cerevisiae deletion strains, locus YOL147C, strain pex11, hits give low values 0.993 | S. cerevisiae deletion strains, locus YOR001W, strain rrp6, hits give low values 1.02 | S. cerevisiae deletion strains, locus YOR061W, strain CKA2, hits give low values 1 | S. cerevisiae deletion strains, locus YOR069W, strain VPS5, hits give low values 0.99 | S. cerevisiae deletion strains, locus YOR070C, strain gyp1, hits give low values 1.01 | S. cerevisiae deletion strains, locus YOR080W, strain dia2, hits give low values 1.02 | S. cerevisiae deletion strains, locus YOR083W, strain WHI5, hits give low values 0.981 | S. cerevisiae deletion strains, locus YOR106W, strain vam3, hits give low values 1.03 | S. cerevisiae deletion strains, locus YOR136W, strain idh2, hits give low values 0.988 | S. cerevisiae deletion strains, locus YOR144C, strain elg1, hits give low values 0.982 | S. cerevisiae deletion strains, locus YOR184W, strain ser1, hits give low values 0.989 | S. cerevisiae deletion strains, locus YOR231W, strain MKK1, hits give low values 0.988 | S. cerevisiae deletion strains, locus YOR265W, strain rbl2, hits give low values 1.02 | S. cerevisiae deletion strains, locus YOR270C, strain vph1, hits give low values 1.04 | S. cerevisiae deletion strains, locus YOR290C, strain snf2, hits give low values 1.01 | S. cerevisiae deletion strains, locus YOR316C, strain cot1, hits give low values 0.978 | S. cerevisiae deletion strains, locus YPL051W, strain arl3, hits give low values 1.01 | S. cerevisiae deletion strains, locus YPL078C, strain atp4, hits give low values 1.01 | S. cerevisiae deletion strains, locus YPL106C, strain sse1, hits give low values 0.994 | S. cerevisiae deletion strains, locus YPL240C, strain hsp82, hits give low values 1.02 | S. cerevisiae deletion strains, locus YPL241C, strain CIN2, hits give low values 0.992 | S. cerevisiae deletion strains, locus YPL256C, strain CLN2, hits give low values 0.984 | S. cerevisiae deletion strains, locus YPR119W, strain clb2, hits give low values 0.983 | S. cerevisiae deletion strains, locus YPR141C, strain kar3, hits give low values 0.973 | S. cerevisiae deletion strains, locus YPR163C, strain tif3, hits give low values 0.982 | S. cerevisiae deletion strains, locus YPR167C, strain met16, hits give low values 0.989 | S. cerevisiae deletion strains, strain wtn01, hits give low values 0.943 | S. cerevisiae strains, strain wild type, hits give low values 0.994
